Most compounds without a hit are left out; they make up all but 6.5% or so of the library.
FMDV antiviral: High Throughput Screening for Foot and Mouth Disease Virus Antivirals; FMDV antiviral cell-based qHTS; Potency, µM (series often up to 57.9 µM), for the others: at the highest dose activity change, negative = inhibition, usual class: inhibitors; actives 1.2% (n = 410,000); calls by dose curve; tested in HEK293T cells; note: read-out not given here; potency is the fitted concentration of half-maximal effect; nearly all actives have a fitted effect of over 45% in size
Vaccinia mCherry: qHTS for Stage-Specific Inhibitors of Vaccinia Orthopoxvirus: mCherry Reporter Primary qHTS; AID 720579, 2013; Vaccinia virus mCherry reporter infection, fluorescence; actives 0.63% (n = 310,000); Potency, µM (doses to about 36.5 µM), without a hit: top-dose activity change, negative = inhibition, most hits filed as inhibitors; calls by dose curve; tested in A549 cells; note: potency is the fitted concentration of half-maximal effect; nearly all actives have a fitted effect of over 35% in size
HCMV antiviral: qHTS Assay for inhibitors of the human cytomegalovirus (HCMV) | HFF cells, HCMV-luciferase reporter, 72 h; stronger effect = lower value | activity change, negative = inhibition, % at 57.5 µM | actives 4.5% (n = 410,000) | AID 1259415, 2018; in the data active = activity change below about -60%; inconclusive = no clear call, values can overlap the other calls; inactive = above about -39%
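Screen run at 2 compound doses on HFFs infected with reporter HCMV, MOI 1 PFU/cell. Luciferase activity from cell lysates at 72 h post infection gave inhibition relative to buffer-only and Salinomycin wells.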
MARV entry inh: qHTS for inhibitors of binding or entry into cells for Marburg Virus; Marburg virus pseudotyped entry inhibition, cell reporter; Potency, µM (series often up to 37.8 µM), without a hit: at the top dose activity change, negative = inhibition, actives largely listed as inhibitors; actives 1.8% (n = 300,000); AID 540276, 2011; calls by dose curve; tested in HEK293 cells; note: potency is the fitted concentration of half-maximal effect
Lassa entry inh: qHTS for Inhibitors of binding or entry into cells for Lassa Virus. Lassa virus pseudotype entry inhibition, cell reporter. Potency, µM (series often up to 37.9 µM), for the others: at the highest dose activity change, negative = inhibition, usual class: inhibitors. actives 1.2% (n = 300,000); calls by dose curve; tested in HEK293 cells; note: potency is the fitted concentration of half-maximal effect; nearly all actives have a fitted effect of over 50% in size
Vaccinia Venus: qHTS for Stage-Specific Inhibitors of Vaccinia Orthopoxvirus: Venus Reporter Primary qHTS; actives 0.46% (n = 330,000); AID 720580, 2013; Potency, µM (top dose mostly 36.5 µM), without a hit: at the top dose activity change, negative = inhibition, usual class: inhibitors; Vaccinia virus Venus reporter expression, fluorescence; calls by dose curve; tested in A549 cells; note: potency is the fitted concentration of half-maximal effect; nearly all actives have a fitted effect of over 30% in size
Starred values were filed as active, the others as inactive; i = inactive; ? = inconclusive; . = no result given; ! = not confirmed by another sample; [ ] = dose if it differs, or a comment. % is set by controls: 0 for no effect and ±100 for the full control effect.

SMILES	FMDV antiviral	Vaccinia mCherry	HCMV antiviral	MARV entry inh	Lassa entry inh	Vaccinia Venus
Cc1cc2[nH]c3c4ccccc4nc(C)c3c2cc1C	-13%	.	-101*	.	.	.
Cc1ccc(S(=O)(=O)N2CCN(CC(=O)N3CCOCC3)CC2)cc1	4%	-20%	4	?	15%[46.1 µM]	-12%
O=C(Nc1ccccc1C(=O)OCc1cc(=O)n2c3c(sc2n1)CCCC3)c1ccccc1	-25%	i	-83*	.	-3%[46.1 µM]	-11%
COc1ccc(/C=C/C(=O)Nc2ccc3nc4c(c(Nc5ccc(OC)c(OC)c5)c3c2)CCCC4)cc1	-19%	?	-99*	?	?	?
CCN1CCN(c2ncc3c(n2)CC(c2ccc(OC)c(OC)c2)CC3=O)CC1 (stereo unspecified)	20µM*	.	?	?	?	.
CCOc1cc(/C=N/NC(=O)c2ccc(CN3CCOCC3)cc2)ccc1OCc1ccccc1	22µM*	i	-73*	?	?	-12%
CC(C)[C@@H](OCc1ccccc1)[C@H](C)/C=N/OC[C@@H](C)[C@H](OCc1ccccc1)C(C)C	.	.	.	25%[14.2 µM]	.	.
Cc1ccc(Cn2ccc(NC(=O)c3cc(C)on3)n2)cc1	55%	-9%	28	?	10%	-12%
O=C(Cc1c[nH]c2ccccc12)N[C@@H](Cc1c[nH]c2ccccc12)C(=O)O	1%	i	21	-3%[46.1 µM]	21%[46.1 µM]	-11%
CCOC(=O)CCN1C(=O)[C@@H]2[C@H]3[C@H](O)[C@H](O)CC(=NNC(=O)OCc4ccc(OC)cc4)[C@@H]3CC[C@H]2C1=O	.	.	.	12%[14.2 µM]	?	.
C/C(=N\NC(=O)c1ccc(Cl)cc1)c1ccc(N2CCOCC2)cc1	0%	i	46	2%	8%	-9%
Cc1cc(C)c2nc(Nc3nc(-c4ccccc4)cc(=O)[nH]3)nc(C)c2c1	-20%	-2%	-9	.	.	-7%
CC(C)(C)C(=O)Nc1cccc(-c2nc3ccccc3c(=O)o2)c1	.	-17%	11	-12%	?	-12%
Cc1ccc(S(=O)(=O)N2CCCCC2)cc1NC(=O)Cn1cnnn1	-15%	.	-6	.	.	.
COc1ccc(-c2n(Cc3ccccc3)c3ccccc3[n+]2Cc2ccccc2)cc1	?	.	-98*	5.8µM*	8.2µM*	.
FC(F)Sc1ccc(NC(=S)NC2CCCCC2)cc1	44%	-29%	7	-1%	-3%	-16%
COc1ccccc1CNS(=O)(=O)c1ccc(F)c(C(=O)Nc2cc(Cl)ccc2OC)c1	29%	-4%	0	.	8%[46.1 µM]	-16%
Cc1ccc(-n2nc3c([n+]2[O-])CCc2c-3no[n+]2[O-])cc1	5%	.	-78*	?	?	.
Cc1ccc(N=Nc2c(O)n(CN3CCOCC3)c3ccccc23)cc1	45%	-18%	.	?	-4%	22%
CNc1nc2cnc(-c3ccc(OC)c(OC)c3)cc2n1Cc1ccccc1	.	.	-8	.	.	.
O=C(Nc1nc2ccccc2s1)c1c(F)cccc1Cl	63%	-18%	19	11%	?	-15%
CCCNS(=O)(=O)/C=C/c1ccccc1	52%	-9%	42	21%[46.1 µM]	-14%	-13%
Cc1cc(C(=O)NCc2nnc3n2CCN(Cc2ccc4c(c2)Cc2ccccc2-4)CC3)c(C)o1	-28%	-10%	.	.	.	-6%
COc1ccc(NC(=O)Cn2nnc(C(=O)NCCc3ccccc3)c2N)cc1	5%	-9%	-64*!	9%[46.1 µM]	-28%[46.1 µM]	7%
Cc1csc2nc(COC(=O)c3ccccc3NC(=O)COc3ccccc3F)cc(=O)n12	9%	i	-33	.	0%[46.1 µM]	-15%
SMILES	FMDV antiviral	Vaccinia mCherry	HCMV antiviral	MARV entry inh	Lassa entry inh	Vaccinia Venus
CCCCN(C)C(=O)c1[nH]c(C(F)(F)F)nc1-c1ccccc1	-18%	-2%	-15	.	.	4%
C[C@]12CCC3C(CC[C@]4(O)CC(O)CC[C@@]34C=O)[C@]1(O)CCC2C1=CC(=O)OC1 (stereo partly specified)	?	?	.	.	.	10µM*
Cc1ccc(NC(=O)c2nnn(CC(=O)Nc3ccccc3)c2N)cc1C	-1%	-12%	-12	11µM*	-17%	-21%
CCC(CC)C(=O)N(C)c1c(C)nc2c(OCCOc3ccc(F)cc3)cccn12	?	-3%	-92*	.	.	-21%
COc1ccc(-c2cc(C(F)F)n3ncc(C(=O)n4ccnc4C)c3n2)cc1	14µM*	-10%	145	?	-15%	?
Clc1ccccc1CSc1nc(NCCc2ccccc2)c2ccccc2n1	?	-15%	64	.	-3%[46.1 µM]	-17%
CCN(CC)CCNC(=O)c1ccc(NC(=O)c2ccccc2-c2ccc(C(F)(F)F)cc2)cc1	-11%	-29%	-23	2.8µM*	?	-20%
COc1cccc(CNc2nc3cc(-c4ccsc4)sc3c(=O)n2C)c1OC	32µM*	13%	-68*	.	.	-14%
CCCC(=O)Nc1ccc(Cl)c(NC(=O)c2cccc(OC)c2)c1	-5%	-13%	-79*	0%[46.1 µM]	?	-16%
COC(=O)c1ccc(-c2nc(O)c(C)s2)cc1	8%	i	-65*	2%[46.1 µM]	23%[46.1 µM]	-8%
CCc1ccc(CNC(=O)CN2C(=O)CCn3nc(-c4cn(C)c5ccccc45)cc32)cc1	2%	-17%	17	.	9%[46.1 µM]	-8%
CCn1ncc(Br)c1C(=O)Nc1ccc(C(C)C)cc1	8%	-8%	150	13µM*	-13%[46.1 µM]	-16%
CCCCc1c(C)[nH]c2c(OC)cccc2c1=S	.	i	.	.	.	-13%
Clc1cccc(Cl)c1C[n+]1ccc2ccccc2c1	-23%	.	-94*	.	.	.
COc1ccc(-n2nnnc2S(=O)(=O)Cc2ccc(C(=O)O)cc2)cc1	28µM*	.	-18	?	-10%	.
CCOc1ccccc1CNc1ncnc2ccc(-c3c(C)noc3C)cc12	32µM*	.	-28	.	.	.
Cc1ccc(-c2nc(NC(=O)c3nn(C)cc3[N+](=O)[O-])sc2C)cc1	11µM*	.	-104*	-1%	.	.

Assay outcomes from PubChem BioAssay.
